An excerpt weighted towards active compounds, which were near 3.8% of everything screened.
ATXN2 expr inh – reduces ATXN2 reporter expression in HEK-293 cells. Potency, µM (titrated, usually from 57 µM), for inactives: at the top dose activity change, negative = inhibition, most hits filed as inhibitors. hit rate 0.72% among 360,000. HEK-293 ATXN2-luciferase reporter, luminescence, 24 h; note: % is set by controls: 0 for no effect and ±100 for the full control effect; nearly all actives have a fitted effect of over 55% in size
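qHTS (up to 57 uM final) was run with 24 h compound exposure of reporter cells at 37 °C. Each well was multiplexed: SteadyGlo luminescence measured ATXN2-luciferase expression after a fluorogenic Gly-Phe-AFC viability readout (25 uM final).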
ATXN viability – reduces viability in counter-screen for ATXN expression inhibitors; AID 651635; hit rate 0.49% among 400,000; S2 cells (HEK-293 line with an ATXN2-luciferase reporter) viability, CellTiter-Fluor protease fluorescence, 24 h; Potency, µM (top dose mostly 56.7 µM), usual class: cytotoxic; note: nearly all actives have a fitted effect of over 40% in size
TGFb inhibitor – inhibitors of TGF-b signaling; HepG2 CAGA-GFP TGF-b/SMAD3 reporter, GFP fluorescence, 18 h; TGF-beta stimulated, 500 pg/mL final; Potency, µM (titrated, usually from 46.1 µM), for the others: at the top dose activity, negative = inhibition, most hits filed as inhibitors; hit rate 1.2% among 410,000; AID 588855; note: % is set by controls: 0 for no effect and ±100 for the full control effect; nearly all actives have a fitted effect of over 65% in size
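Read-out: total well GFP (ex488/em500-530) summed from mean per-cell fluorescence. Cells: HEPG2 CAGA-GFP, 1% FBS DMEM, 18 h at 37 degrees C with 500 pg/mL final TGF-beta. Unstimulated wells served as the full-inhibition control; stimulated DMSO wells = 0%.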
HepG2 tox – kills HepG2 cells in TGF-b inhibitor counter-screen; HepG2 CAGA-GFP viability, ATP luminescence, 18 h; Potency, µM (series often up to 46.1 µM), inactives show at the top dose activity change, negative = cytotoxicity, usual class: cytotoxic; hit rate 0.76% among 410,000; AID 588856
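HepG2 CAGA-GFP cells (1000/well, DMEM with 1% FBS) received compound, then TGF-beta at 500 pg/mL final, and were incubated 18 hours at 37 degrees C. Viability was read by CellTiter-Glo luminescence. Media-only wells were set as complete cell-killing and DMSO as no toxicity.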
Nrf2 inh – Nrf2 pathway inhibition; A549 ARE-Fluc reporter, luciferase luminescence, 18-24 h; Potency, µM (highest dose often 46 µM), inactives show at the top dose activity change, negative = inhibition, usual class: inhibitors; hit rate 2.1% among 360,000; AID 504444; note: % is set by controls: 0 for no effect and ±100 for the full control effect; nearly all actives have a fitted effect of over 60% in size
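A549 ARE_Fluc cells (5000/well, 5% FBS OPTI-MEM) pre-incubated 2 h, then treated with compounds 18-24 h at 37C/5% CO2 in concentration-response. CellTiter-Fluor viability read first; BugLite luciferase luminescence after 15 min at room temperature gives Nrf2 activity.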
A549 viability – A549 cytotoxicity, counter-screen for Nrf2 inhibitors. A549 ARE-Fluc cells, CellTiter-Fluor viability, 18-24 h. Potency, µM (doses to about 46 µM), without a hit: at the highest dose activity change, negative = cytotoxicity, hits mostly inhibitors. hit rate 0.16% among 390,000. AID 504648; note: % is set by controls: 0 for no effect and ±100 for the full control effect
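Cytotoxicity counterscreen: CellTiter-Fluor fluorescence was measured in A549 ARE_Fluc cells after 18-24 h of compound exposure in a concentration series. The subsequent BugLite luminescent read reports ARE-luciferase activity.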
* = called active by the depositor; i = inactive; ? = inconclusive; / = not tested or not shown. Calls come from the whole dose curve; as a rule, active = well fitted curve in the direction sought with a large enough effect; inconclusive = small, poorly fitted or top-dose-only effect, or another doubt; inactive = no such curve, though single readings can be large; an effect the other way counts as inactive or inconclusive. Potency is the fitted concentration of half-maximal effect.

SMILES | ATXN2 expr inh | ATXN viability | TGFb inhibitor | HepG2 tox | Nrf2 inh | A549 viability
CC(C)N(Cc1ccccc1)C(=O)CCS(=O)(=O)c1ccc2c(c1)oc(=O)n2C | 3% | i | -16% | -1% | 0% | 8%
COC(=O)C1=C(c2ccc(OC(F)(F)F)cc2)C[C@@H]2CC[C@H]1N2C(=O)NCc1cc(C)oc1C(F)(F)F | -20% | i | ? | -16% | ? | -16%
S=C(S)N1CCCC1 | -1% | i | 13% | 0% | 5.8µM* | -7%
CC(C)(C)n1nnnc1C(c1cc2ccccc2o1)N1CCC2(CC1)C(=O)NCN2c1ccccc1 (configuration not stated) | -37% | / | ? | 3% | / | /
O=C(NCCN1CCC2(CC1)C(=O)NCN2c1cccc(F)c1)c1ccc2ccccc2c1 | 13µM* | 32µM* | / | / | / | /
CCCN1CCCC(C(=O)c2cc(C)c(OC)c(C)c2)C1 (configuration not stated) | 2% | i | 28% | -16% | -16% | 1%
CCOC(=O)[C@]12Cc3cc(C)ccc3[C@H]1N(Cc1ccccc1)C(=O)c1cc(F)c(F)cc12 | 18µM* | 16µM* | / | / | / | /
CC(O)C1C=CC=CC(=O)OC2CC3OC4C5OC5(C)C(O)CC4(COC(=O)C(O)C(C)CCO1)C2(C)C31CO1 (configuration not stated) | ? | ? | 0.45µM* | 4% | 0.26µM* | /
CCn1c(O)c(C=Nc2ccc(S(N)(=O)=O)cc2)c(=O)n(CC)c1=S | -20% | i | -15% | -7% | ? | -14%
Cc1nccc2c1[nH]c1ccc(Br)cc12 | -14% | i | 37% | 29% | -7% | -3%
COC12C(COC(N)=O)C3=C(C(=O)C(C)=C(N)C3=O)N1CC1C2N1C (configuration not stated) | 6.3µM* | ? | -29% | -66% | 0% | -23%
On1ccccc1=S | 0.28µM* | 0.32µM* | 0.28µM* | 1µM* | ? | -12%
C=C1C(=O)O[C@H]2C[C@@H](C)[C@@H]3C=CC(=O)[C@@]3(C)C[C@H]12 | 6.3µM* | ? | 4.5µM* | 7.9µM* | 21µM* | ?
CCc1nn2c(=O)cc(N3CCN(C)CC3)nc2s1 | / | / | / | / | 8% | -2%
Cc1c(C(=O)NCCC2=CCCCC2)oc2ccc(S(=O)(=O)N3CCC4(CC3)OCCO4)cc12 | ? | i | -10% | -6% | 7.3µM* | -16%
Cc1ccc(CCNC(=O)C2CCCN(Cc3nc(-c4cccc(Cl)c4)oc3C)C2)cc1 (configuration not stated) | / | / | -19% | -27% | ? | -12%
COC[C@@H](NC(C)=O)C(=O)NCc1ccccc1 | -1% | i | / | / | / | /
NCC[C@H](O)C(=O)N[C@@H]1C[C@H](N)[C@@H](O[C@H]2O[C@H](CN)[C@@H](O)[C@H](O)[C@H]2N)[C@H](O[C@@H]2O[C@H](CO)[C@@H](O)[C@H]2O)[C@H]1O | / | i | / | / | / | /
COc1cccc2c1[C@]13CCN(CC4CC4)[C@H](C2)[C@]1(OC)CCC(=O)C3 | -10% | / | / | / | / | /
CC(=O)N1CCN(c2ccc(OC[C@@H]3CO[C@@](Cn4ccnc4)(c4ccc(Cl)cc4Cl)O3)cc2)CC1 | / | / | ? | -9% | / | /
COC(=O)C1=C(c2cc3ccccc3s2)C[C@@H]2CC[C@H]1N2C(=O)NCCNC(C)=O | 14% | i | -11% | -21% | -20% | -4%
CCCCCCC(=O)N/N=C/c1c(O)n(C2CC2)c(=S)[nH]c1=O | ? | i | 7% | -14% | 3% | 1%
O=C(O)CNC(=O)C(CS)Cc1ccccc1 (configuration not stated) | 0% | i | 23% | 1% | 10µM* | -10%
COc1cc(/C=C(/C)[N+](=O)[O-])ccc1OCc1ccccc1Cl | 25µM* | 32µM* | 5µM* | 7.9µM* | ? | -8%
CCN(CC)C(=O)c1ccc(NC(=O)CCn2nc(-c3ccc(C)cc3)c3ccccc3c2=O)cc1 | / | / | 0% | -22% | 18µM* | -22%
SMILES | ATXN2 expr inh | ATXN viability | TGFb inhibitor | HepG2 tox | Nrf2 inh | A549 viability
COc1ccccc1OCCCn1cc(C(C)=O)c2ccccc21 | -20% | i | -16% | -6% | ? | 0%
CC[C@@H](C(=O)[C@@H](C)[C@@H](O)[C@H](C)[C@@H]1O[C@@H]([C@@H](CC)C(=O)O)CC[C@@H]1C)[C@H]1O[C@]2(C=C[C@@H](O)[C@]3(CC[C@@](C)([C@H]4CC[C@](O)(CC)[C@H](C)O4)O3)O2)[C@H](C)C[C@@H]1C | 4.5µM* | 5.6µM* | ? | -20% | 1.5µM* | 4.6µM*
CCCCCc1cc(O)c2c3c(c(=O)oc2c1)CN(C)CC3 | -12% | i | ? | 10µM* | 2% | 7%
C=C1C(=O)[C@@]23C[C@H]4[C@@H]5[C@@]6(C)CCC[C@@]57[C@@H]2[C@@H](O)[C@@H]1C[C@H]3[C@H]7N4C6 | ? | 7.9µM* | 13µM* | -48% | 23µM* | 13µM*
CC(C)c1oc(=O)cc2c1[C@@H](O)[C@H]1OC(=O)[C@@]3(C)CC[C@@H](O)[C@@]2(C)C13 (some centres not stated) | 13µM* | ? | 2µM* | -25% | 18µM* | ?
Cc1ccc(N2CCN(C(=O)c3cn(CC4CCCCC4)nn3)C(C)C2)cc1 (configuration not stated) | 6% | i | ? | -4% | 14% | 5%
CC1(C)C(C(=O)N2CCN(c3ccc(Cl)cc3)CC2)C1(C)C | ? | i | -17% | -23% | -20% | -3%
O=C(O)c1cc(Oc2ccc(C(F)(F)F)cc2Cl)ccc1[N+](=O)[O-] | 2% | i | 3% | 4% | 3% | -5%
Cc1nc2c(=O)n(C)c(=O)nc-2n(C)n1 | 3.5µM* | 7.1µM* | 0.63µM* | 0.63µM* | 2.3µM* | 1.6µM*
CN1CCN(c2csc3ccc(F)cc3c2=O)CC1 | 2% | i | -14% | -5% | / | 1%
COc1cc(NC(=O)c2cc3cc4ccc(C)cc4nc3o2)cc(OC)c1OC | ? | ? | -27% | -16% | ? | -4%
CCOC(=O)[C@]12Cc3cc(OC)ccc3[C@H]1N(C1CCCCC1)C(=O)c1cc(OC)ccc12 | 20µM* | 13µM* | / | / | / | /
Brc1ccc2[nH]cc(C=NN3CCCCCC3)c2c1 | -1% | i | -22% | -3% | -16% | -1%
COC(=O)C1=C(c2ccc(OCc3ccccc3)c(F)c2)C[C@@H]2CC[C@H]1N2C | -4% | ? | 6% | -29% | / | /
N#Cc1c(Br)n(C2OC(CO)C(O)C2O)c2ncnc(N)c12 (configuration not stated) | 2.5µM* | ? | ? | -13% | 339% | ?
CNC(=O)Oc1ccc(-c2cn3cc(C)ccc3n2)cc1 | 8.9µM* | i | -26% | -61% | 1.2µM* | ?
COc1ccc2c(c1)c(CC(=O)Nc1c(C)cccc1C)c(C)n2C(=O)c1ccc(Cl)cc1 | -4% | ? | 25% | 2% | 23µM* | -20%
O=C(O)CNC(=O)c1c(O)c2ccccc2n(Cc2ccccc2)c1=O | 14% | / | / | / | / | /

Assay outcomes as filed in PubChem.
